Sampled rows, rich in hits. Any-hit rate of the full collection: about 1.5%.
sEH activator: activators of human soluble epoxide hydrolase | 91,000 compounds, 0.04% hits | activation, % at 2 µM | purified human sEH enzymatic activity, activator screen; in the data active = activation above about 37%
sEH inh: soluble epoxide hydrolase (human) inhibition; 91,000 compounds, 0.34% hits; P34913; recombinant human sEH enzymatic activity assay; inhibition, % at 2 µM; in the data active = inhibition above about 80%
BAP1 inh: human BAP1 deubiquitinase inhibition. calls only at 20 µM. recombinant BAP1, Ub-AMC hydrolysis fluorescence kinetic; stronger effect = lower value. Q92560. 72,000 compounds, 0.48% hits;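 active = activity remaining at or below 50% of control, provided the compound also passes the data quality filters; inactive = the rest, including low values that fail the filters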
PLAP activator: activates human placental alkaline phosphatase | P05187 | purified PLAP enzyme, luminescent substrate read-out; stronger effect = higher value | activation fold at 20 µM | 96,000 compounds, 1.2% hits | AID 696; in the data active = activation fold above about 2
Target sequence (P05187 whole entry, looked up): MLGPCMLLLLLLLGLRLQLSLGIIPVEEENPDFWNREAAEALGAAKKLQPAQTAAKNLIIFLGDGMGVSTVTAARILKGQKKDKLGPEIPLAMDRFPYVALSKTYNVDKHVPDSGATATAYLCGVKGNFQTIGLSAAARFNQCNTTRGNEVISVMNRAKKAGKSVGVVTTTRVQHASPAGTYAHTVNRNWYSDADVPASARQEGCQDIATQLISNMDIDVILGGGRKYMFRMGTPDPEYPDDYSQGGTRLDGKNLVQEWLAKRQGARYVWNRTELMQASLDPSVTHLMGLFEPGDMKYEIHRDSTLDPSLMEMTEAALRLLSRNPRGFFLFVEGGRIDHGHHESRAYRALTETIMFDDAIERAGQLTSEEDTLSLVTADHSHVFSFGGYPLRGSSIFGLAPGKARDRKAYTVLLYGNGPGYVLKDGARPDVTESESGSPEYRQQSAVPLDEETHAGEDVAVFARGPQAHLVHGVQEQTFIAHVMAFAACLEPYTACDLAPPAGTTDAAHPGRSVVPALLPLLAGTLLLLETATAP
Numbers stand for hits; . = inactive; / = no result given; + = active, no number.

SMILES | sEH activator | sEH inh | BAP1 inh | PLAP activator
CCn1c(=S)[nH]c2ccccc21 | . | . | / | 2.1
O=C(CN1CCCCCC1)N/N=C/c1cccs1 | . | . | / | 2.5
O=C(c1ccc2nc(N3CCOCC3)sc2c1)N1CCC(Cc2ccccc2)CC1 | . | . | / | .
CCOc1ccc(NC(=O)N(CCC(C)C)C2CCN(C(C)=O)CC2)cc1 | . | . | / | 2
Cc1ccc(C(=O)Oc2cccc(C(=S)N3CCOCC3)c2)cc1 | / | / | . | /
CCc1ccc(-c2nc(CN3CCC(C(=O)NCCN(CC)c4ccccc4)CC3)c(C)o2)cc1 | . | . | . | .
COc1ccc(NC(=S)NNC(=O)OC(C)(C)C)cc1OC | . | . | / | 2.5
O=C(CSc1ncn[nH]1)Nc1nnc(-c2ccccc2)s1 | / | / | . | 2.3
CC(C)N(CCC(=O)c1ccc2ccccc2c1)Cc1ccccc1 | / | / | + | /
O=C(Nc1cccc2c1C(=O)c1ccccc1C2=O)c1ccc(-c2ccccc2)cc1 | / | / | . | /
CCOC(=O)C1=C(C)NC(=O)C(C(N)=O)C1c1ccccc1 (stereo unspecified) | 37 | . | . | .
COc1ccc(C)cc1NC(=O)CN1CCN(C/C=C/c2ccccc2)CC1 | . | . | / | 2.3
O=C1NC(Nc2nccs2)(C(F)(F)F)C(=O)N1CCc1ccccc1 (stereo unspecified) | . | . | . | 2
CC(C)n1c(=S)[nH]c2ccccc21 | . | . | / | .
CCCOc1ccc(C2C(C(=O)OC)=CN(CCOC)C=C2C(=O)OC)cc1 | . | . | / | 2.1
CCN(CC(=O)NCCc1ccc(S(N)(=O)=O)cc1)Cc1nc2cc(OC)c(OC)cc2c(=O)[nH]1 | . | . | / | 2.9
C=CCNC(=S)NNC(=O)c1ccc(OCC(C)C)cc1 | . | . | / | .
C=C(C)Cn1c(Sc2nc3ccccc3[nH]2)nc2c1c(=O)[nH]c(=O)n2C | / | / | . | 2.1
Cc1cccc(NC(=O)c2ccccc2C(=O)O)n1 | / | / | . | /
O=C(N/C=N/OCc1ccc(Cl)cc1Cl)NOCc1ncc(C(F)(F)F)cc1Cl | . | . | / | 2
C=C(C)Cn1c(SCCCO)nc2c1c(=O)[nH]c(=O)n2C | . | . | . | .
COC(=O)C1=C(C(=O)OC)SC(=C2C(=S)C(C)(C)N(C(=O)c3cccnc3)c3ccc(C)cc32)S1 | / | / | . | /
Cn1c(SCC(N)=O)nc2c1c(=O)[nH]c(=O)n2C | / | / | . | /
CC(=O)c1ccc(S(=O)(=O)N(Cc2cc3cc4c(cc3[nH]c2=O)OCCO4)CC2CCCO2)cc1 (stereo unspecified) | . | . | . | .
CC(=O)N1CCC2(CC1)C(C#N)=C(N)Oc1n[nH]c(CSc3ccc(C)cc3)c12 | . | . | . | 2
SMILES | sEH activator | sEH inh | BAP1 inh | PLAP activator
C=CCNC(=S)NNC(=O)C(CCC(C)C)CC(C)O (stereo unspecified) | . | . | / | 2.7
Cc1ccc(C(=O)CSc2ncn[nH]2)cc1 | . | . | . | 2.3
Cc1[nH]nc2c1C1(C(=O)Nc3ccc([N+](=O)[O-])cc31)C(C#N)=C(N)O2 (stereo unspecified) | . | . | / | .
Nc1nc(SCC(=O)Nc2ccc(Br)cc2F)n[nH]1 | . | . | . | 2
CCn1c(C)nc2cc(C(=O)n3cc(C(=O)c4cc(F)ccc4O)cn3)ccc21 | / | / | . | 2.1
CCOc1ccc(NC(=O)N2CCC(C(=O)c3ccc(F)cc3)CC2)cc1 | . | . | / | .
CCN(C(=O)CCc1nc(-c2ccc(OC)cc2)no1)c1cc(OC)ccc1OC | . | . | . | 2
COCCOC(=O)C1=C(C)NC2=C(C(=O)CC(c3ccccc3)C2)C1c1ccc(F)cc1 (stereo unspecified) | / | / | . | /
O=C(c1ccc(Cn2cc(Br)cn2)o1)N1N=C(C(F)F)CC1(O)C(F)F (stereo unspecified) | . | . | / | 2
Cc1ccc(C(=O)CSC2=NC(N)=C(C#N)C3(CCCCC3)C2C(N)=O)cc1 (stereo unspecified) | / | / | . | .
COC(=O)Nc1ccc(OC)c(OC)c1 | . | . | . | .
CCCCCC(=O)N/N=C/c1cccs1 | . | . | / | .
CCOCCCN(C(=O)Nc1ccc(CC)cc1)C1CCN(C(C)=O)CC1 | / | / | . | .
O=C(O)CSc1ncn[nH]1 | . | . | . | .
CCc1ccc(C(=O)CSc2ncn[nH]2)cc1 | . | . | . | 2.4
O=S(=O)(/C=C/c1ccccc1)N1CCN(c2cccc(Cl)c2)CC1 | 38 | . | / | .
CCN(CCNC(=O)C1CCCN(Cc2nc(-c3ccc(OC)cc3)oc2C)C1)c1ccccc1 (stereo unspecified) | . | . | . | .
COCc1cc(=O)[nH]c(Nc2nc(C)c3cc(OC)ccc3n2)n1 | . | . | / | 2.1
O=C(O)CCSc1n[nH]c(=O)[nH]c1=O | / | / | . | /
Cc1ccc2nc(-c3cccc([N+](=O)[O-])c3)cc(C(=O)OCC(=O)c3ccccc3)c2c1 | / | / | . | /
O=C(NC1CCCCCCC1)C1CCN(S(=O)(=O)N2CCC3(CC2)OCCO3)CC1 | . | 88 | . | .
N#Cc1c(NC(=O)CSc2nnc(-c3ccccc3)o2)sc2c1CCCC2 | . | . | / | .
N#CC1=C(S)N=C(N)C(c2nc(-c3ccccc3)cs2)C12CCCC2 (stereo unspecified) | . | . | / | 2.5
COc1ccc(NC(=O)CSc2nnc(Cc3ccccc3)o2)c(OC)c1 | . | . | . | 2.3
CNc1nc(-c2ccccn2)nnc1-c1ccccc1 | . | . | / | .
SMILES | sEH activator | sEH inh | BAP1 inh | PLAP activator
CC1=NN(C(=O)c2ccc(Cn3nc(C)cc3C)o2)C(O)(C(F)(F)F)C1 (stereo unspecified) | . | . | / | 2.2
COc1ccc(NC(=O)CSc2ncn[nH]2)c([N+](=O)[O-])c1 | . | . | / | .
Nc1nc(-c2ccccc2)cs1 | . | . | / | .
COc1ccc(C2C(C#N)=C(N)Oc3n[nH]c(C)c32)cc1Cn1nnc2ccccc21 (stereo unspecified) | . | . | . | 2
O=C(NNC1=C(C(=O)C(F)(F)F)CCC1)c1ccccc1Cl | . | . | / | 2.1
COc1ccc2c(c1)C(C)CC(C)(C)N2C(=O)CSc1ncn[nH]1 (stereo unspecified) | . | . | . | 2.4
Cc1ccc(C(=O)NNC(=O)C2CCN(Cc3ccc(Cl)c(Cl)c3)CC2)cc1 | . | . | / | .
CCOC(=O)C1=C(C)NC2=C(C(=O)CCC2)C1c1ccccc1Cl (stereo unspecified) | / | / | . | /
O=C(NC(c1ccccc1)c1ccccc1)C(c1ccccc1)N1CCOCC1 (stereo unspecified) | / | / | . | /
CCN(CCNC(=O)C1CCN(Cc2nc(-c3cccc(Cl)c3)oc2C)CC1)c1ccccc1 | . | 90 | . | 2
CCN(CCNC(=O)C1CCN(Cc2nc(-c3ccc(Cl)cc3)oc2C)CC1)c1ccccc1 | . | 84 | . | .
Clc1ncnc2scc(C3COc4ccccc4O3)c12 (stereo unspecified) | . | . | / | /
CSc1nc2ccc3nc(NC(=O)CN4C(=O)c5ccccc5C4=O)sc3c2s1 | / | / | . | /
COc1ccc(OC)c(C2C3=C(CCCC3=O)N(c3ccc([N+](=O)[O-])cc3)C(=N)/C2=C(/O)c2ccc(C)cc2)c1 (stereo unspecified) | / | / | . | /
O=C(CCSc1ccc(Cl)cc1)NC12CC3CC(CC(C3)C1)C2 | . | 80.7 | / | .
CC(c1ccccc1)C(CC(=O)O)C(=O)Nc1ccccc1I (stereo unspecified) | / | / | . | /

Screening results as filed in PubChem.
